Publication PMC8384837, “Expanding the binding specificity for RNA recognition by a PUF domain”
Where a chain is given by its changes, count along the chain named.

Key:
Experiment in all cases: yeast three-hybrid, YBZ-1, SC-Leu-His + 0.5 mM 3-AT, 4 days
Details in all cases: tags: N-Gal4 AD-HA kept; label: inside an RPR1-promoter hybrid RNA with tandem MS2 sites; ssRNA
PUM1 PUF domain R5-QVI = PUM1 PUF domain R5-QVI (Homo sapiens, UniProt Q14671 828-1176, C1007Q;R1008V;Q1011I)
How it was run: (§1)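 Repeat regions from input (SC-Leu) and selection (SC-Leu-His + 0.5 mM 3-AT) plates were PCR-amplified and Illumina-sequenced after four days of growth. The cells were strain YBZ-1 with a LexA–MS2 coat fusion and a HIS3 reporter, co-expressing Pumilio-1 PUF domain libraries and matching RNA elements from a centromeric plasmid. The interaction score is the log change in variant frequency from input to selection, taken in log2 with a pseudocount of 1 for absent variants.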

PUM1 PUF domain R3-GFL = PUM1 PUF domain R3-GFL (Homo sapiens, UniProt Q14671 828-1176, C935G;R936F;Q939L)
How it was run: as §1

PUM1 PUF domain R3-SRL = PUM1 PUF domain R3-SRL (Homo sapiens, UniProt Q14671 828-1176, C935S;Q939L)
How it was run: as §1

PUM1 PUF domain R5-RMC = PUM1 PUF domain R5-RMC (Homo sapiens, UniProt Q14671 828-1176, C1007R;R1008M;Q1011C)
How it was run: as §1

PUM1 PUF domain R5-PRD = PUM1 PUF domain R5-PRD (Homo sapiens, UniProt Q14671 828-1176, C1007P;Q1011D)
How it was run: as §1

PUM1 PUF domain R5-TAR = PUM1 PUF domain R5-TAR (Homo sapiens, UniProt Q14671 828-1176, C1007T;R1008A;Q1011R)
How it was run: as §1

PUM1 PUF domain R5-RND = PUM1 PUF domain R5-RND (Homo sapiens, UniProt Q14671 828-1176, C1007R;R1008N;Q1011D)
How it was run: as §1

PUM1 PUF domain R5-RAK = PUM1 PUF domain R5-RAK (Homo sapiens, UniProt Q14671 828-1176, C1007R;R1008A;Q1011K)
How it was run: as §1

PUM1 PUF domain R1-QVR = PUM1 PUF domain R1-QVR (Homo sapiens, UniProt Q14671 828-1176, S863Q;R864V;Q867R)
How it was run: as §1

PUM1 PUF domain R1-NKR = PUM1 PUF domain R1-NKR (Homo sapiens, UniProt Q14671 828-1176, S863N;R864K;Q867R)
How it was run: as §1

PUM1 PUF domain R6-DWE = biological target: T1, PUM1 PUF domain R6-DWE (Homo sapiens, UniProt Q14671 828-1176, N1043D;Y1044W;Q1047E)
T1 sequence: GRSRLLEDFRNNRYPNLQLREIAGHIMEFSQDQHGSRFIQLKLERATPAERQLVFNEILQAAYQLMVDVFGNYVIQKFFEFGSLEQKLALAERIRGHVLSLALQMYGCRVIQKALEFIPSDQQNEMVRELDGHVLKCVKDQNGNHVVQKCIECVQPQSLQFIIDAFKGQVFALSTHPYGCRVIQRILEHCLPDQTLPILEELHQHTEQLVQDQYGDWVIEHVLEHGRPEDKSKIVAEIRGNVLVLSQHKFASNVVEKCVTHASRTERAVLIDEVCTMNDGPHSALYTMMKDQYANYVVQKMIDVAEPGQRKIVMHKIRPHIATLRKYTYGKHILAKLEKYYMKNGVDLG
How it was run: as §1

PUM1 PUF domain R6-VYL = biological target: T2, PUM1 PUF domain R6-VYL (Homo sapiens, UniProt Q14671 828-1176, N1043V;Q1047L)
T2 sequence: T1 sequence with D216V, W217Y, E220L
How it was run: as §1

**Q.** “GGCUAGAACUAGUGGAUCCCCCGGCGCCCGGCGGCUCGAGCCCGGGUAAGUGUGAAUAGUCUGCAUGCCGCCGGGCGCCAUGCCUGCAGGUCGACUCUAGAAAACAUG” was tested. Which binding signal (PUM1 PUF domain R5-QVI) did it give?
**A.** 4.41 log2 enrichment (interaction score)

**Q.** With “GGCUAGAACUAGUGGAUCCCCCGGCGCCCGGCGGCUCGAGCCCGGGUAAGUGUAAUUAGUCUGCAUGCCGCCGGGCGCCAUGCCUGCAGGUCGACUCUAGAAAACAUG” as the sequence, how does the binding signal (PUM1 PUF domain R3-GFL) read?
**A.** 2.59 log2 enrichment (interaction score)

**Q.** And the binding signal (PUM1 PUF domain R3-SRL)?
**A.** 1.51 log2 enrichment (interaction score)

**Q.** What does the source list for “GGCUAGAACUAGUGGAUCCCCCGGCGCCCGGCGGCUCGAGCCCGGGUAAGUGUCAAUAGUCUGCAUGCCGCCGGGCGCCAUGCCUGCAGGUCGACUCUAGAAAACAUG”?
**A.** binding signal (PUM1 PUF domain R5-RMC): 3.26 log2 enrichment (interaction score); binding signal (PUM1 PUF domain R5-PRD): 2.8 log2 enrichment (interaction score); binding signal (PUM1 PUF domain R5-TAR): 5.36 log2 enrichment (interaction score); binding signal (PUM1 PUF domain R5-RND): 5.27 log2 enrichment (interaction score); binding signal (PUM1 PUF domain R5-RAK): 3.03 log2 enrichment (interaction score)

**Q.** Which results are given for “GGCUAGAACUAGUGGAUCCCCCGGCGCCCGGCGGCUCGAGCCCGGGUAAGUGUAAAUCGUCUGCAUGCCGCCGGGCGCCAUGCCUGCAGGUCGACUCUAGAAAACAUG”?
**A.** binding signal (PUM1 PUF domain R1-QVR): 3.01 log2 enrichment (interaction score); binding signal (PUM1 PUF domain R1-NKR): 3.94 log2 enrichment (interaction score)

**Q.** How did the binding signal (PUM1 PUF domain R6-DWE) turn out when “GGCUAGAACUAGUGGAUCCCCCGGCGCCCGGCGGCUCGAGCCCGGGUAAGUGAAAAUAGUCUGCAUGCCGCCGGGCGCCAUGCCUGCAGGUCGACUCUAGAAAACAUG” was run?
**A.** 2.98 log2 enrichment (interaction score)

**Q.** And the binding signal (PUM1 PUF domain R6-VYL)?
**A.** 6.07 log2 enrichment (interaction score)

**Q.** What does the source list for “GGCUAGAACUAGUGGAUCCCCCGGCGCCCGGCGGCUCGAGCCCGGGUAAGUGUUAAUAGUCUGCAUGCCGCCGGGCGCCAUGCCUGCAGGUCGACUCUAGAAAACAUG”?
**A.** binding signal (PUM1 PUF domain R5-RMC): 3.38 log2 enrichment (interaction score); binding signal (PUM1 PUF domain R5-PRD): 3.07 log2 enrichment (interaction score); binding signal (PUM1 PUF domain R5-TAR): 1.21 log2 enrichment (interaction score); binding signal (PUM1 PUF domain R5-RAK): 3.4 log2 enrichment (interaction score)
